This is a sample that favours compounds with a hit; in the whole collection about 4.6% have one here.
FAS TE block – FAS thioesterase (human) inhibition. AID 602261. recombinant FAS-TE, OMFH fluorogenic substrate, fluorescence endpoint. inhibition, % at 15 µM. 0.67% of 360,000 active;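 active means compounds whose normalised, plate-corrected inhibition of enzyme fluorescence in the single-dose primary screen is 50% or more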;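 further: 0% = DMSO with enzyme and 100% = substrate without enzyme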
NR3A LBD binder – NR3A (human) ligand-binding domain modulation; NR3A LBD differential scanning fluorimetry, Tm shift; 0% = protein alone, 100% = glycine-bound protein; AID 1259313; Tm shift relative to glycine control, % at 25 µM; 2.5% of 340,000 active;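 active means melting temperature shift of at least 10% of the positive control shift, at one fixed dose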
ADAM17 inh – inhibits human ADAM17; recombinant ADAM17, EDANS/DABCYL FRET peptide cleavage; inhibition, % at 6.95 µM; 0.83% of 370,000 active; AID 720648;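 active means inhibition above the mean of compounds lying between control limits plus 3 SD, set per campaign, cut at about 8.5% in these data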;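 further: 0% = DMSO-only wells as the low control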
ADAM10 inh – inhibits human ADAM10; O14672; recombinant ADAM10, EDANS/DABCYL FRET peptide cleavage, 3 h; inhibition, % at 7 µM; 0.62% of 370,000 active;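 active means inhibition above a per-campaign cutoff equal to the mean of compounds falling between control-based bounds plus 3 SD, cut at about 20% in these data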;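 further: 0% = DMSO wells while the 100% control is not disclosed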
Target sequence (O14672 214-748 limits assumed): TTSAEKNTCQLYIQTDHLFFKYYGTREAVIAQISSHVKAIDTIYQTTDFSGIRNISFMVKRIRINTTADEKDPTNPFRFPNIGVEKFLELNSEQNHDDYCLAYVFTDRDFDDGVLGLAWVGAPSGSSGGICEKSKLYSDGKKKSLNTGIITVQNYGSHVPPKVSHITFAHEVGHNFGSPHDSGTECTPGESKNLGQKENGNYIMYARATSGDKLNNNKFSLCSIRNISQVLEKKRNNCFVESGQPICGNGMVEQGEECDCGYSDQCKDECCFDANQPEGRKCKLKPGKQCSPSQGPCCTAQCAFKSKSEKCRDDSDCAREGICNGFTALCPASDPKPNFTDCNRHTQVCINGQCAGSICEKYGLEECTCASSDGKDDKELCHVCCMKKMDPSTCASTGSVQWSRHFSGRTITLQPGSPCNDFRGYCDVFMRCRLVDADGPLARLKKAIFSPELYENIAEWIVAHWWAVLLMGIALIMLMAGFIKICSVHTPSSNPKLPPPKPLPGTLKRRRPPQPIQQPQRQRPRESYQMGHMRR
proKLK7 act – activates the human kallikrein-7 zymogen. 0.9% of 370,000 active. activation, % at 7 µM. AID 652039. P49862. purified proKLK7, EDANS-DABCYL substrate fluorescence; 100% is mature enzyme control, 0% vehicle;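 active means activation above the mean of all tested compounds plus 3 SD, computed per campaign excluding outliers beyond control limits, cut at about 13% in these data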
ADAM10 confirm – human ADAM10 inhibition, confirmation; shares compounds with ADAM10 inh; ADAM10 QFRET peptide cleavage, EDANS fluorescence; inhibition, % at 6.95 µM; 1% of 2,100 active;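 active means inhibition above about 20% chosen separately for each screening run, limit read from the data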;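 further: 0% = DMSO wells and 100% = marimastat wells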
ADAM17 ctr – ADAM17 inhibition, counter-screen for ADAM10 exosite hits. ADAM17 QFRET peptide cleavage, EDANS fluorescence. AID 743214. shares compounds with ADAM10 inh. 0.5% of 2,100 active. inhibition, % at 6.95 µM;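 active means mean triplicate inhibition above the solvent-only control wells' mean plus 3 SD, cut at about 12% in these data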;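 further: 0% = DMSO wells and 100% = marimastat wells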
ADAM10 counter – ADAM10 inhibition, counter-screen for ADAM17 exosite hits. shares compounds with ADAM17 inh. recombinant ADAM10, EDANS/DABCYL FRET peptide cleavage, 3 h. inhibition, % at 6.95 µM. 47% of 2,900 active;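 active means mean inhibition over the triplicate runs exceeds the activity threshold set in the earlier primary screen, cut at about 20% in these data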;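 further: 0% = DMSO wells and 100% = marimastat wells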
ADAM17 confirm – human ADAM17 inhibition, confirmation; inhibition, % at 6.95 µM; 65% of 2,900 active; AID 743257; recombinant ADAM17, EDANS/DABCYL QFRET peptide cleavage; shares compounds with ADAM17 inh;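 active means mean inhibition across replicates above the hit cutoff set in the primary screen, cut at about 8.5% in these data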;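 further: 0% = DMSO wells and 100% = marimastat wells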
An asterisk follows results filed as active; i = inactive; . = not tested or not shown.

SMILES | FAS TE block | NR3A LBD binder | ADAM17 inh | ADAM10 inh | proKLK7 act | ADAM10 confirm | ADAM17 ctr | ADAM10 counter | ADAM17 confirm
Cn1nc(C(C)(C)C)cc1C(=O)N1CCCCC1c1cc(C(=O)Nc2ccc(F)c(Cl)c2)no1 (stereo not given) | 22 | . | 12* | 20* | 1 | 5 | 2 | 20* | 12*
CC(=O)Nc1c(-c2ccc(F)cc2)nc2ncccn12 | . | . | -304 | i | 12 | . | . | . | .
CC[C@H](CCCCCCCn1ccc2ccccc21)CCC(=O)N(c1ccccc1)c1ccccc1 | . | . | 1 | 0 | 1 | . | . | . | .
CC(=O)N1CCN(c2cc(C)nc3nc(C)nn23)CC1 | . | . | -1 | 1 | 0 | . | . | . | .
O=C(COc1ncnc2c1cnn2-c1ccccc1)Nc1ccc(S(=O)(=O)N2CCCCC2)cc1 | 21 | 18* | 9.8* | 21* | -1 | 2 | 1 | 33* | 17*
O=C(NCCC1=CCCCC1)c1ccc2c(c1)N(Cc1ccccc1)C(=O)CS2 | 32 | 0 | 17* | 27* | 1 | 8 | 2 | 26* | 13*
CCOc1ccc(-n2c(SCC(=O)Nc3ccc4c(c3)OCO4)nc3ccccc3c2=O)cc1 | 9 | -6 | 2 | 5 | 0 | . | . | . | .
Cc1cc(N2CCOc3ccccc32)nc2ccccc12 | . | . | -26 | -68 | . | . | . | . | .
Nc1nc(Nc2ccccc2)nc(NCc2ccco2)c1[N+](=O)[O-] | 24 | -8 | 9.7* | 22* | 0 | 2 | 1 | 36* | 19*
O=S(=O)(c1ccccc1)N1CCCc2nc(-c3ccc(Br)cc3)ccc21 | . | . | -2 | -8 | 1 | . | . | . | .
S=C(Nc1ccc(Nc2ccccc2)cc1)NC1CCCCCC1 | 34 | 9 | 10* | 30* | 0 | 17 | 4 | 28* | 17*
C[C@H](CO)N1C[C@H](C)[C@H](CN(C)S(=O)(=O)c2cccs2)Oc2ccc(NC(=O)Nc3ccc4c(c3)OCO4)cc2CC1=O | 4 | -1 | 13* | 27* | 0 | 2 | 0 | 16 | 14*
C[C@@H](OC(=O)c1[nH]cnc1C(=O)NCc1ccc(CNC(=O)OC(C)(C)C)cc1)c1ccccc1 | 29 | -11 | 25* | 40* | 0 | 1 | 1 | 22* | 12*
CCC/C(=C1/c2ccccc2C(=O)N1c1ccccc1)c1c(C)noc1C | . | . | -5 | -21 | 0 | . | . | . | .
CCCCc1c(-c2ccccc2OC)ncn1Cc1cccc(C)c1 | . | . | 4 | 3 | 1 | . | . | . | .
Cc1ccc([N+](=O)[O-])cc1-c1[nH]c(-c2ccc(O)c(O)c2)nc1-c1ccccc1 | 15 | 6 | 8.8* | 21* | 0 | 6 | 2 | 28* | 13*
CCNc1nc(NCC)n2c(SC(C(=O)Nc3cc(C)ccc3C)c3ccccc3)nnc2n1 (stereo not given) | 9 | -3 | 6 | 8 | 0 | . | . | . | .
C=CCNCc1ccc(OC)cc1OC | . | . | -3 | -13 | 0 | . | . | . | .
O=C(COc1ccc(Cl)cc1Cl)N1CCCN(C(=O)COc2ccc(Cl)cc2Cl)CC1 | 36 | 5 | 9.8* | 25* | 0 | 4 | 1 | 20 | 9.2*
Cc1cc(F)ccc1C(O)c1ncc(-c2ccc(Oc3ccccc3)cc2)[nH]1 (stereo not given) | 16 | . | 12* | 30* | 0 | 6 | 2 | 20* | 14*
Cc1ccccc1-c1cc(C(=O)NCc2ccc(OC(F)(F)F)cc2)n(CC2CC(c3cccnc3)=NO2)n1 (stereo not given) | 19 | -5 | 10* | 21* | 0 | 5 | 3 | 25* | 13*
CCc1nc(N2CCN(C(=S)NCCCOC)CC2)c2c3c(sc2n1)CCCC3 | 27 | -8 | 14* | 20* | 1 | 4 | 2 | 13 | 8
CCCCc1ccc(-c2noc(CCC(=O)NCC)n2)cc1 | . | . | 5 | 11 | . | . | . | . | .
Cc1ccc(C(=O)NCCSc2ccc(Cl)cc2)cc1S(=O)(=O)Nc1ccccc1 | 28 | 22* | 11* | 25* | 0 | 7 | 2 | 27* | 16*
Cc1ccc(OCc2nnc(SCC(=O)Nc3ccccc3-c3ccccc3)n2Cc2ccco2)cc1 | . | . | 8 | 13 | 0 | . | . | . | .
SMILES | FAS TE block | NR3A LBD binder | ADAM17 inh | ADAM10 inh | proKLK7 act | ADAM10 confirm | ADAM17 ctr | ADAM10 counter | ADAM17 confirm
COc1ccc([N+](=O)[O-])cc1NC(=S)NC(C)=O | 34 | -4 | -9 | -13 | 0 | . | . | . | .
COc1ccc(OC)c(NC(=O)CNC(c2ccccc2)c2ccccc2)c1 | 24 | 0 | 14* | 24* | 1 | 5 | 2 | 37* | 14*
COC(=O)/C=C1\Nc2ccc(Cl)cc2C(=O)NC1=O | . | . | -257 | i | 6 | . | . | . | .
O=S(=O)(Nc1ccc(C(O)(C(F)(F)F)C(F)(F)F)cc1)c1cccc2cccnc12 | 13 | . | 10* | 27* | 0 | -2 | 0 | 20* | 14*
COC(=O)[C@]12C[C@H](CC(=O)NCCCCc3ccccc3)C(=O)N(CCc3ccc(OC)c(OC)c3)C1=C[C@H](C(C)(C)C)O[C@@H]2C | . | . | 9.0* | 27* | 0 | 6 | 2 | 24* | 13*
CCOC(=O)C1CCCN(C(=O)c2cccc(S(=O)(=O)N(Cc3ccccc3)c3ccccc3OC)c2)C1 (stereo not given) | 30 | 1 | 14* | 30* | 0 | 4 | 1 | 25* | 12*
CC(OC(=O)CCCCCN=C1NS(=O)(=O)c2ccccc21)C(=O)Nc1cc(Cl)cc(Cl)c1 (stereo not given) | 22 | 18* | 15* | 29* | 1 | 4 | 1 | 17 | 15*
COc1ccc(NC(=O)CN(c2ccc(OC)c(Cl)c2)S(=O)(=O)c2ccccc2)c(OC)c1 | 40 | -6 | 14* | 34* | 0 | 7 | 2 | 30* | 17*

Screens (PubChem BioAssay)
